An excerpt weighted towards active compounds, which were near 1.3% of everything screened.
Fam108B inh – counter-screen for RBBP9 inhibitors: inhibitors of mouse Fam108B. AID 1947. 300,000 compounds, 0.33% hits. inhibition, % at 9.51 µM. recombinant Fam108B, FP-Rh probe fluorescence polarization;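 active means inhibition above the screen mean inhibition plus 3 SD, computed separately per campaign, cut at about 18% in these data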;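 further: inhibitors lower polarization as less probe binds the enzyme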
LYPLA1 counter – blocks human lysophospholipase 1, a PME1 counter-screen | 320,000 compounds, 0.16% hits | inhibition, % at 5.9 µM | O75608 | recombinant LYPLA1, FP-Rh probe fluorescence polarization;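 active means inhibition above the mean of all tested compounds plus 3 SD, set per campaign, cut at about 14% in these data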;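 further: inhibitors block serine hydrolase probe labeling of LYPLA1 so polarization falls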
PREPL inhibitor – inhibitors of human prolyl oligopeptidase-like enzyme PREPL; Q4J6C6; recombinant PREPL, fluorescence polarization activity-based probe; inhibition, % at 5.96 µM; 320,000 compounds, 0.68% hits; in the data active means inhibition above about 43%
PME-1 inh – blocks human protein phosphatase methylesterase 1 | Q9Y570 | recombinant PME-1, FP-Rh probe fluorescence polarization | inhibition, % at 5.9 µM | 320,000 compounds, 0.53% hits;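 active means inhibition above the campaign mean of all compounds plus 3 SD, cut at about 26% in these data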;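 further: competitive labeling of PME-1 active site by serine hydrolase directed probe; inhibitors block probe labeling so polarization falls and inhibition rises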
Target sequence (Q9Y570 whole entry, looked up): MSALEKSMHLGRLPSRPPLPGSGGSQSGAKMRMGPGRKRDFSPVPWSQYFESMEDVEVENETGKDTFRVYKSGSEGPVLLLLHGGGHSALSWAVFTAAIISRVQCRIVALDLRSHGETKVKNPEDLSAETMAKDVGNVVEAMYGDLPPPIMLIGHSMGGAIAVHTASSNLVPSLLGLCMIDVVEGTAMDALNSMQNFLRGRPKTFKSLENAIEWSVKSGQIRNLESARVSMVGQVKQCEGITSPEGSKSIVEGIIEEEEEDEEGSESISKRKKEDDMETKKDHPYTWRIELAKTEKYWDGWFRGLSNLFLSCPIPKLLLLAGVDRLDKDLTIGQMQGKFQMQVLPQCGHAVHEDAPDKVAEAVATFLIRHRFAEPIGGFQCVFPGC
LYPLA2 inh – LYPLA2 (human) inhibition in PME1 counter-screen. O95372. recombinant LYPLA2, FP-Rh probe fluorescence polarization. inhibition, % at 5.9 µM. 320,000 compounds, 0.38% hits. AID 2177;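 active means inhibition above the screen-wide mean plus 3 SD, limit set per campaign, cut at about 26% in these data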
Target sequence (O95372 whole entry, looked up): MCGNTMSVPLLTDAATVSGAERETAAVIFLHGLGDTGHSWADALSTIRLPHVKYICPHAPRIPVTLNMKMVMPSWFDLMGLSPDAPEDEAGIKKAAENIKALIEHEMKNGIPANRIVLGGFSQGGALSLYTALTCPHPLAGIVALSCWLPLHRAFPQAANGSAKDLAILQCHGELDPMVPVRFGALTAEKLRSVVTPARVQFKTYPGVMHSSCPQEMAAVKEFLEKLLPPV
LYPLA2 confirm – LYPLA2 (human) inhibition, confirmation counter-screen; shares compounds with LYPLA2 inh; recombinant LYPLA2, FP-Rh probe fluorescence polarization; inhibition, % at 5.9 µM; 1,100 compounds, 72% hits;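 active means mean inhibition across replicates above the hit cutoff set in the primary screen, cut at about 26% in these data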;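 further: blocked labeling of the enzyme by serine hydrolase FP-Rh probe lowers polarization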
LYPLA2 ABPP – LYPLA2 (human) inhibition, late stage results | shares compounds with LYPLA2 inh | rhLYPLA2 in mouse brain proteome, gel ABPP FP-Rh | inhibition, % at 20 µM | 150 compounds, 30% hits;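 active means inhibition of LYPLA2 enzyme probe labeling above about 50%, limit read from the data; inactive means inhibition below that limit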;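 further: loss of FP-Rh probe labeling of the LYPLA2 gel band measured as band density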
Numbers stand for hits; 0 = inactive; - = not tested or not shown.

SMILES	Fam108B inh	LYPLA1 counter	PREPL inhibitor	PME-1 inh	LYPLA2 inh	LYPLA2 confirm	others
COc1ccc(C(=O)NC(=S)Nc2cccc3ncccc23)cc1[N+](=O)[O-]	0	0	0	0	48	51	LYPLA2 ABPP=0
C=CCn1c(C)nc2c(sc3nc4c(cc32)COC(C)(C)C4)c1=O	0	0	0	0	0	-
COc1ccc(/C=C2\Sc3ccc(C(=O)NCc4cccnc4)cc3N(C)C2=O)cc1OC	0	0	0	0	28	0
c1ccc(OCCN2CCN(Cc3nc(-c4ccc5c(c4)OCO5)no3)CC2)cc1	0	0	0	0	26	0
Cc1cc(=O)oc2cc(Oc3ccc([N+](=O)[O-])cc3C(F)(F)F)ccc12	0	0	0	0	44	42
COc1ccc(N2CCN(C(=O)c3ccc(CNc4c(N5CCOCC5)c(=O)c4=O)cc3)CC2)cc1	0	0	0	0	52	58	LYPLA2 ABPP=0
O=C(O)c1ccc2c(c1)C1C=CCC1C(c1ccncc1)N2 (stereo not drawn)	0	0	0	0	0	-
CC(C)(C)C(=O)COC(=O)C1=NN(c2ccccc2)C(=O)CC1	0	0	0	0	0	-
COc1ccc(N2CCN(S(=O)(=O)CCNC(=O)c3ccc4c(c3)OCO4)CC2)cc1	0	0	0	0	0	-
Cc1cc(C)cc(NC(=O)N(CCC#N)Cc2cccs2)c1	0	0	0	0	0	-
O=C(Nc1ccccc1)Nc1sccc1-c1nc2ccccc2s1	0	0	0	0	0	-
Cc1ccc(NC(=O)COC(=O)CCC(=O)c2ccc(C(C)(C)C)cc2)c([N+](=O)[O-])c1	0	0	0	0	0	-
CCC(=O)C1CCCN(C(=O)c2ccc3nc(-c4cccc(OC)c4)oc3c2)C1 (stereo not drawn)	0	0	0	0	29.0	39.9
O=C(Nc1ccc(N2CCN(C(=O)c3ccco3)CC2)cc1)c1ccc([N+](=O)[O-])cc1Cl	0	0	0	0	40	38
CCCN(CC(=O)Nc1ccccc1C)C(=O)c1nn(CC)c(=O)c2ccccc12	-	0	0	0	0	-
Cc1ccc(-c2nn(-c3ccccc3)cc2/C=C/C(=O)Nc2nccs2)cc1	0	0	0	0	0	-
COc1ccc(S(=O)(=O)NCc2ccc(C(=O)N3CCc4ccccc4C3)cc2)cc1	0	0	0	0	48	57	LYPLA2 ABPP=0
O=[N+]([O-])c1ccccc1OCC(O)CN1CCN(CC(O)COc2ccccc2[N+](=O)[O-])CC1 (stereo not drawn)	0	0	0	0	44	49
O=C(NCCc1cccs1)C12CN(Cc3ccccc3)CC1C(c1cccc([N+](=O)[O-])c1)=NO2 (stereo not drawn)	0	0	0	0	0	-
Cc1ccc(Cl)cc1N1CCN(C(=O)C(C)n2ncn3cccc3c2=O)CC1 (stereo not drawn)	0	0	0	0	0	-
Cc1onc(-c2ccccc2)c1C(=O)OCc1nnc(-c2ccc([N+](=O)[O-])cc2)o1	-	0	0	0	28	28
O=C(Nc1ncccc1O)c1cccc(S(=O)(=O)N2CCc3ccccc32)c1	0	0	0	0	26.5	0
COc1cccc(S(=O)(=O)NCc2ccc(C(=O)N3CCN(c4ccccc4OC)CC3)cc2)c1	0	0	0	0	58	70	LYPLA2 ABPP=0
Nc1nc(N2CCN(C/C=C/c3ccccc3)CC2)nc2ccccc12	0	0	0	0	42	39
COc1cc2[nH]c(C(=O)N3CCC(Cc4ccccc4)CC3)cc2c(OC)c1OC	0	0	0	0	33	0
SMILES	Fam108B inh	LYPLA1 counter	PREPL inhibitor	PME-1 inh	LYPLA2 inh	LYPLA2 confirm	others
C#CCOCCOCCOCCNc1nc(N2CCN(C(=O)CCCCCCCCCCNC(=O)[C@H]([C@@H](C)CC)n3cc(CCCCCN)nn3)CC2)nc(N2CCN(C(=O)CCCCCCCCCCNC(=O)[C@H](CCCCN)n3cc(CCCC(=O)O)nn3)CC2)n1	0	0	0	0	0	-
Cc1cc(=O)oc2c(C)c(OCC(=O)N3CCN(C(=O)C4COc5ccccc5O4)CC3)ccc12 (stereo not drawn)	0	0	0	0	38.3	36.5
CCOCC(=O)Nc1ccc([N+](=O)[O-])cc1C	0	0	0	0	0	-
COc1ccc(CCNC(=O)COc2ccc(-c3ccc(C)cc3)cc2)cc1OC	0	0	0	0	45	40
CCOc1ccc(C(=O)NC(=S)Nc2ncccc2C)cc1[N+](=O)[O-]	0	0	0	0	0	-
Cc1nc(SCC(=O)Nc2ccc(CN3CCCC3)cc2)c2c(C)c(C)sc2n1	-	0	0	0	0	-
CCOc1ccc(NC(=O)NC2CCCc3ccccc32)cc1 (stereo not drawn)	0	0	0	0	0	-
CN(Cc1ccc(C(F)(F)F)cc1)C(=O)C1CC(=O)N(Cc2ccco2)C1 (stereo not drawn)	-	-	0	-	-	-
Cc1ccc(C(=O)Nc2ccc(C(=O)N/N=C/c3c[nH]c4ccccc34)cc2)cc1	0	0	0	0	0	-
N#Cc1ccc(COC(=O)c2cnc3ccccc3n2)cc1	0	0	0	0	27	27
Cn1cnnc1SCc1ccc(C(=O)NN)cc1	0	0	0	0	0	-
Cc1cc(C)cc(N(CC(=O)NC2CCC(C)CC2)S(=O)(=O)c2c(C)[nH]c(=O)[nH]c2=O)c1 (stereo not drawn)	0	0	0	0	0	-
Cc1ccccc1NC(=O)NCc1cccnc1	0	0	0	0	0	-
Cc1ccc(NC(=O)CCC(=O)OCC(=O)c2ccc(Oc3ccc([N+](=O)[O-])cc3)cc2)c(C)c1	0	0	0	0	29	26
OC(COc1cccc2ccccc12)CN1CCN(c2ccc(Cl)cc2)CC1 (stereo not drawn)	0	0	0	0	0	-
Cc1c(C#N)c(N)nc2c3c(sc12)NC(=O)CC3c1ccc(Cl)cc1 (stereo not drawn)	0	0	0	0	0	-
O=C(OCc1nnc(-c2ccccc2)o1)c1cc([N+](=O)[O-])ccc1Cl	0	0	0	0	0	-
COc1ccc(N2CCN(C(=O)CSc3ccc(C)cc3)CC2)cc1	0	0	0	0	0	-
CC1CCCN(C(=O)CN2C(=O)C(C)Oc3ccccc32)C1 (stereo not drawn)	0	0	0	0	29	0
COc1ccc(NC(=O)CC23CC4CC(CC(Br)(C4)C2)C3)c(OC)c1	0	0	0	0	0	-
O=C(Nc1nc(-c2cccs2)cs1)c1ccc([N+](=O)[O-])o1	-	0	0	0	0	-
NC(=O)c1ccc(Oc2ccc(Cl)cc2)c([N+](=O)[O-])c1	0	0	0	0	0	-
COc1cccc(NC(=O)CN2C(=O)CSc3ccc(S(=O)(=O)N4CCCCC4)cc32)c1	0	0	0	0	40	38
Cc1c(NC(=O)/C=C/c2cn(-c3ccccc3)nc2-c2ccc(F)cc2)c(=O)n(-c2ccccc2)n1C	0	0	0	0	31	30
NC(=O)C1(N2CCCCC2)CCN(C(=O)CSc2nc3ccccc3s2)CC1	0	0	0	0	32	31

Bioassay records deposited in PubChem by The Scripps Research Institute Molecular Screening Center.
